Bioassay records (PubChem BioAssay)
Hits are enriched below; roughly 21% of the tested compounds scored in any of these assays.
Pf growth 48h = inhibits P. falciparum growth in the first generation, 48 h | P. falciparum luciferase growth in erythrocytes, 48 h | hit rate 5.9% among 310,000 | Potency, µM (series often up to 28.7 µM), without a hit: at the top dose activity change, negative = inhibition, actives largely listed as inhibitors; note: potency is the fitted concentration of half-maximal effect; % is set by controls: 0 for no effect and ±100 for the full control effect
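In quantitative HTS format, infected erythrocytes bearing luciferase-reporter parasites were treated for a single generation at 37 C. Luminescence after adding detection reagent served as the growth measure.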
Shiga inhibitor = inhibitors of Shiga toxin in Vero cells; Vero cells, Shiga toxin protein synthesis inhibition reporter; inhibition, % at 38.7 µM; hit rate 9.2% among 290,000; AID 2315; in the data active = inhibition mostly above about 28%, no sharp cut-off; inactive = mostly below about 43%; note: 0% is about no effect
AMA1-RON2 inh = AMA1-RON2 (P. falciparum) interaction inhibition | Potency, µM (doses to about 58.2 µM), inactives show at the highest dose activity change, negative = inhibition, usual class: inhibitors | hit rate 0.2% among 360,000 | AlphaScreen AMA1-biotinylated RON2 peptide binding | AID 720542;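 note: potency is the fitted concentration of half-maximal effect; 0% = vehicle wells and -100% = peptide control; nearly all actives have a fitted effect of over 45% in size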
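AMA1 (3D7) with his tag at 25 nM final met compounds first, then biotinylated RON2 peptide at 25 nM; detection used donor plus acceptor beads, 10 µg/mL apiece, read by AlphaScreen after 30 min at room temperature.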
Cycloheximide cs = counter-screen for Shiga toxin inhibitors: cycloheximide protein synthesis inhibition. cell reporter, cycloheximide protein synthesis inhibition counterscreen. max response, %. hit rate 12% among 300,000. AID 2314; in the data active = max response mostly above about 13%, no sharp cut-off; inactive = mostly below about 14%; note: read at 38.3 µM for the half of the compounds with a filed dose; 0% is about no effect
Pf growth 96h = P. falciparum growth inhibition at 96 hour, primary screen for plastid delayed-death inhibitors; P. falciparum luciferase reporter growth, 96 h; Potency, µM (highest dose often 28.7 µM), for inactives: at the top dose activity change, negative = inhibition, usual class: inhibitors; hit rate 6.9% among 320,000; note: potency is the fitted concentration of half-maximal effect; % is set by controls: 0 for no effect and ±100 for the full control effect
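Compounds incubated with erythrocytes infected by luciferase-expressing P. falciparum (2% hematocrit, 0.05% parasitemia final) for 96 hours, 37 C in 5% CO2. Growth inhibition scored as decreased luciferase luminescence.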
HCV inh = HCV inhibition | Huh7.5.1 HCVcc-Cre infection, luciferase reporter, 44 h | Potency, µM (titrated, usually from 41.8 µM), for the others: at the highest dose activity change, negative = inhibition, actives largely listed as inhibitors | hit rate 3.4% among 340,000; note: potency is the fitted concentration of half-maximal effect; % is set by controls: 0 for no effect and ±100 for the full control effect
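Compounds are dispensed onto cells plated 4 h earlier at 1,000 per well, with HCVcc-Cre virus (about 0.5 moi) added next. Following 44 h of culture, luminescent signal is measured for 15 sec after 15 min with substrate at room temperature.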
An asterisk follows results filed as active; i = inactive; ? = inconclusive; . = not tested or not shown; [ ] = remark or other dose. Unless noted, calls come from the whole dose curve; as a rule, active = well fitted curve in the direction sought with a large enough effect; inconclusive = small, poorly fitted or top-dose-only effect, or another doubt; inactive = no such curve, though single readings can be large; an effect the other way counts as inactive or inconclusive.

SMILES	Pf growth 48h	Shiga inhibitor	AMA1-RON2 inh	Cycloheximide cs	Pf growth 96h	HCV inh
COC(=O)C[C@@H]1CC[C@H](NC(=O)Nc2ccc(OC)cc2)[C@@H](CO)O1	.	.	-5%	.	.	.
COc1ccc(CN(C)C(=O)Cn2cnc3c(SC)nc(N)nc32)cc1OC	.	.	0%	.	.	4.5µM*
O=C(Nc1ncn[nH]1)c1cccc(F)c1	38%	.	64%	.	1.5µM*	1%
Cc1c(Nc2cc(Cl)c3nonc3c2[N+](=O)[O-])c(=O)n(-c2ccccc2)n1C	-18%	-24	1%	-14	-79%	4µM*
Nc1cc(Cl)ccc1C(=O)OCC(=O)N1CCCCCC1	.	.	13%	.	.	13%
Cc1cccc(NC(=S)N2CCC(NC(=O)c3ccco3)CC2)c1	5%	-4	0%	-2	4%	-5%
CCCCN1C(=O)C(C(=O)OCc2ccccc2)CC2=C1CCCC2=O (configuration not stated)	.	.	4%	.	.	20%[8.37 µM]
CC1(C(=O)Nc2cccnc2)Cc2c(-c3ccc4c(c3)OCO4)ccnc2O1 (configuration not stated)	.	.	-24%	.	.	.
CC(C)(C)c1ccc(C(=O)c2c[nH]c(C(=O)NCCCN3CCOCC3)c2)cc1	13µM*	-10	-6%	-3	10µM*	?
CC(C)(C)c1ccc(Oc2ccc(N)cn2)cc1	-20%	-16	-6%	-5	?	4µM*
CC(C)Oc1cc(F)ccc1-c1cc(C(=O)NCc2ccccn2)[nH]n1	.	.	94%	.	.	.
CCc1nnc(NC(=O)CSc2nnc(-c3cc4ccccc4cc3O)n2CC)s1	-5%	-8	1%	1	-25%	-5%
CC1(C(=O)NS(=O)(=O)c2ccc(Cl)cc2)CCN1C(=O)c1ccccc1CCc1ccccc1 (configuration not stated)	.	.	16%	.	.	.
CC(=O)c1ccc(OCC(=O)Nc2nnc(C3CC3)s2)cc1	.	.	0%	.	.	.
Cc1ccc(NC(=O)COc2ccccc2CNC(C)(C)CC(C)(C)C)cc1	7.4µM*	-11	3%	-1	.	?
Cc1ccc(-c2cnc(C(O)c3cc(C)cc(C)c3)[nH]2)cc1 (configuration not stated)	.	.	-4%	.	.	.
Cc1cccc(Nc2nnc(SCC3CCCCO3)s2)c1C (configuration not stated)	?	66*	-15%	54*	12µM*	8%
CC(=O)N1c2cc3ccccc3cc2N(C(C)=O)c2cc3ccccc3cc21	.	.	10%	.	.	8%
CCOc1ccc(NC(=O)CCS(=O)(=O)c2ccc(C)cc2)cc1	2%	-17	-8%	2	2%	23%
Cc1cc(OCc2cc(C(=O)N3CCN(C)C(=O)[C@@H]3C)no2)cc(C)c1Cl	?	9	-10%	9	?	13µM*
C=CCN(CC=C)C(=O)c1cc2ccccc2c(=O)o1	2%	8	-12%	7	-17%	11%
CN(Cc1ccccc1)C(=O)[C@@H]1CCCN1C(=O)[C@@H]1CCCN1C(=O)c1cccc(Cl)c1	.	.	-4%	.	.	.
O=C(N/N=C/c1ccc(N2CCOCC2)s1)c1ccccc1Cl	-30%	109*	63%	34*	?	?
O=C(CSCc1ccc(Cl)cc1)Nc1ccccc1O	0%	21	-7%	13	153%	-3%
CC(=O)c1cccc(-c2ccnc3c2CC(C(=O)Nc2ccc(C(C)C)cc2)O3)c1 (configuration not stated)	.	.	-9%	.	.	.
SMILES	Pf growth 48h	Shiga inhibitor	AMA1-RON2 inh	Cycloheximide cs	Pf growth 96h	HCV inh
O=C1CC(Cc2ccccc2)C(=O)N1c1ncccn1 (configuration not stated)	166%	103*	0%	53*	?	22%
COc1cc(C(=O)N2CCN(S(=O)(=O)c3ccc(C)cc3)CC2)ccc1OCc1c(C)noc1C	4.1µM*	23	0%	-3	.	-14%
O=S1(=O)N=C(Nc2ccc(O)c(CN3CCCCC3)c2)c2ccccc21	1.5µM*	-14	1%	9	?	16%
Cc1ccccc1NS(=O)(=O)c1ccc(C(=O)NCc2ccccc2CN2CCCC2)cc1	.	.	16%	.	.	.
O=C(CCCN1C(=O)c2ccccc2C1=O)N1CCC(c2ccccc2)C1 (configuration not stated)	.	-22	-4%	-2	50%	1%
O=C1c2cccc3c(Nc4ccccc4Cl)c([N+](=O)[O-])cc(c23)C(=O)N1CCO	?	11	?	3	1µM*	-23%
Cc1cc(Br)ccc1NCc1ccccn1	36%	67*	?	31*	94%	-2%
COc1cccc(C(=O)Nc2ccc3c(c2)C(=O)c2ccccc2C3=O)c1	108%	38*	-24%	31*	?	?
CC(C)NC(=O)CC(=O)NN=C1CCCCC1	24%	13	40%	-7	-3%	16%
CCOC(=O)CNC(=O)N(CCOC)CC1CCCN(C2Cc3ccccc3C2)C1 (configuration not stated)	1%	-5	-5%	-2	-31%	4%
Cc1ccc2oc3c(c(=O)c2c1)C(c1cccc(Br)c1)N(Cc1ccco1)C3=O (configuration not stated)	-25%	-11	5%	-4	13µM*	.
COc1ccc(CNC(=O)CCc2ccc(S(=O)(=O)N3CCCCCC3)cc2)cc1OC	?	.	20%	.	?	?
COc1ccc(CCNC(=O)c2sc(=S)n(C)c2N)cc1	15%	-18	3%	-3	1.9µM*	-23%
COc1cc(/C=C2\C(=N)N3N=CSC3=NC2=O)ccc1OS(=O)(=O)c1ccccc1[N+](=O)[O-]	-12%	43	36%	8	4.1µM*	-5%
c1ccc2c(c1)CCN(c1nc(CN3CCOCC3)nc3sc4c(c13)CCCC4)C2	15µM*	-7	-10%	-1	?	?
CCc1cc2c(=O)[nH]cnc2s1	16%	-4	-7%	1	10%	9%
N#Cc1cccnc1N1CCN(C(c2ccnc3ccccc23)c2nnnn2-c2ccc3c(c2)OCCO3)CC1 (configuration not stated)	.	.	-16%	.	.	.
Clc1ccc2c(N3CCOCC3)ccnc2c1	9%	.	-10%	-2	11%	?
O=C1CCCN1c1ncc(S(=O)(=O)c2ccc([N+](=O)[O-])cc2)s1	?	27	5%	-2	4.1µM*	?
CCc1nc(Nc2ccccc2)c2oc3ccccc3c2n1	-15%	4	0%	17	0%	?
Cc1ccc(N2NC(=O)/C(=C\c3cc4c(cc3[N+](=O)[O-])OCO4)C2=O)cc1C	10µM*	-12	-10%	-1	0%	7%
Cc1ccc(C(CNS(=O)(=O)c2ccc(Cl)cc2)N2CCN(C)CC2)cc1 (configuration not stated)	?	.	9%	.	58%	?
Cc1ccc(CC(=O)N(Cc2ccccc2)c2ccccn2)cc1	?	17	1%	4	-7%	6%
CC1CCc2c(c3ccccc3n2C(=O)CCl)C1 (configuration not stated)	9%	.	-28%	2	-28%	?
